Where “and” joins values, the source holds several entries; their conditions need not be identical. Identical values can stand only once. The campaign covered roughly 83,000 compounds. About 780 (0.94%) were called active. What follows is part of a selection rich in actives, with near analogues and random picks from the rest. A number with no mark means an inactive call.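 The calls were made as follows: active = mean inhibition of at least 50% with a set share of replicates also reaching that level; inconclusive = no clear call, values can overlap the other calls; inactive = the rest.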
Test: CD40 pathway blockade in BL2 B cells – cell-based, luciferase reporter, single point, primary screen (AID 1053188);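 also: 0% = neutral control wells and 100% = IKK inhibitor VII at 50 µM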
Settings: BL2 NF-kB luciferase reporter, CD40L-induced, 4 h, active compounds read high; at 10 µM unless noted

Row | Compound | inhibition
1 | COC(=O)c1sc(NC(=O)COC(=O)C2CCC2)c(C(=O)OC)c1C | 2.99%
2 | CC(C)NC(=O)N(C)C[C@H]1OCc2ccccc2-c2c(n(C)c3ccccc23)C(=O)N([C@H](C)CO)C[C@@H]1C | -3.58%
3 | COc1cccc(CNCCc2c[nH]c3ccccc23)c1OCc1ccccc1F | 70.6% (active)
4 | CN(C)CCNC(=O)Nc1cccc(Cl)c1Cl | 7.22%
5 | O=C(c1cc(-c2ccco2)nc2ccccc12)N(Cc1nnc(-c2ccc(Cl)cc2)o1)C1CC1 | 50.6% (active)
6 | CC1(C(=O)O)CCCN(C(=O)/C=C/c2ccccc2)C1 (stereo not drawn) | 4.26%
7 | O=C(COC(=O)c1ccccc1)c1ccc2c(c1)OCCO2 | 101% (active)
8 | CCOC(=O)COc1nc(C)cc(C(F)(F)F)c1C#N | 7.91%
9 | CCOC(=O)C1(Cc2cccc(OC)c2)CCN(Cc2csc(C(C)=O)c2)CC1 | 21.6%
10 | CCOc1ccc(C(=O)CCN2CCOCC2)cc1 | 3.31%
11 | CC(=O)Nc1cccc(C(=O)OCC(=O)NCc2cc(C)c(O)c(C)c2)c1 | -53.4%
12 | O=C(COC(=O)Cc1ccc([N+](=O)[O-])cc1)NC1CCCCCC1 | 2.86%
13 | Cc1ccc(OCCCC(=O)Nc2ccc3c(c2)OCCO3)cc1 | 8.39%
14 | CC(C)c1nc(-c2ccccn2)no1 | -17.2%
15 | O=C(COC(=O)c1ccc2c(c1)OCCO2)NCc1ccccc1Cl | -15%
16 | CCn1cc(-c2cc(C(=O)O)on2)c(C)n1 | 8.77%
17 | O=C(COC(=O)c1ccc(F)cc1)Nc1ccc2c(c1)OCO2 | -50.8%
18 | c1ccc(C(=NNc2nc3ccccc3s2)c2ccccn2)cc1 | 72.5% (active)
19 | CCC(=O)N1CC2(CCN(Cc3ccc(Cl)cc3)CC2)c2c(n(C)c3cc(OC)ccc23)[C@@H]1CO | 4.53% [at 25 µM]
20 | Cc1cc(C(=O)COC(=O)CNC(=O)c2ccc(F)cc2)c(C)n1Cc1ccco1 | 29.3%
21 | CCOc1cc(C(=O)N(Cc2ccccc2)c2ccc(C)cc2)ccc1OCC(=O)N1CCOCC1 | -0.92%
22 | Cc1ccc(S(=O)(=O)NCCC(=O)NCc2ccc(Cl)cc2)cc1C | 0.373%

Row | Compound | inhibition
23 | CCCNC(=O)c1ccc(Cl)c(Cl)c1 | 0.458%
24 | CCN(Cc1ccccc1)S(=O)(=O)c1cc2c3c(c1)CCN3C(=O)CC2 | 12.8%
25 | COCC(=O)N1CC2(CN(S(C)(=O)=O)C2)c2c(n(C)c3cc(OC)ccc23)[C@@H]1CO | 2.58% [at 25 µM]
26 | CCOc1ccc(S(=O)(=O)NCCC(=O)N2CCCCCCC2)cc1 | 7.35%
27 | COCCCN(C(=O)CSCc1ccc(C)cc1)c1c(N)n(Cc2ccccc2)c(=O)[nH]c1=O | 10%
28 | COc1ccc(CNC(=O)CN2CCC(n3nnc4cc(F)ccc43)CC2)cc1 | -0.322%
29 | CC(=O)c1c(C)[nH]c(C(=O)OCC(=O)Nc2c(C)n(C)n(-c3ccccc3)c2=O)c1C | 6.04%
30 | N#C[C@@H]1[C@@H](c2ccc(C#Cc3cccc(F)c3)cc2)[C@H](CO)N1C(=O)C1CCOCC1 | -15.7% [at 25 µM]
31 | Cc1ccc(S(=O)(=O)N(C)CC(=O)NCCc2c[nH]c3ccccc23)cc1 | 12.5%
32 | Cc1ccc2c(c1)c1ncn(CCC3=CCCCC3)c(=O)c1n2C | -13.8%
33 | CN1C(=O)c2cc(NC(=O)c3cccc(F)c3)ccc2OC[C@@H]2O[C@@H](CC(=O)NCC3CCCCC3)CC[C@H]21 | 28.6% [at 25 µM] and 23.2% [at 25 µM]
34 | O=C(COC(=O)c1ccc(Oc2ccccc2)cc1)Nc1nnc(-c2ccccc2)o1 | -10.4%
35 | O=C(CCC(=O)c1cccs1)NC1CCCCCC1 | -60%
36 | O=C(Nc1ccccc1)Nc1nc2ccccc2s1 | -102%
37 | O=C(Nc1ncccc1O)c1ccc(S(=O)(=O)N2CCCC2)cc1 | -13.1%
38 | CC(C)C[C@H](NC(=O)Nc1cccc(C(F)(F)F)c1)C(=O)O | 17.4%
39 | CCCN1[C@H](CO)[C@H](c2ccc(C#CC3CCCCC3)cc2)[C@@H]1CNC(=O)C1CC1 | -8.21% [at 25 µM]
40 | Cc1cccc(CN2CCN(Cc3cnn(-c4ccccc4F)c3)CC2CCO)n1 (stereo not drawn) | -1.95%
41 | CCOC(=O)C(CC)/C(C)=N\NC(=O)c1cccc(C)c1 (stereo not drawn) | -2.97%
42 | O=C(NC1=CC(=O)c2ccccc2C1=O)c1ccccc1 | 97.7% (active)
43 | O=C(Nc1ccccn1)C1CCN(S(=O)(=O)c2ccc3c(c2)OCCO3)CC1 | -48.7%
44 | N#C[C@@H]1[C@H](c2ccc(C#Cc3cccc(F)c3)cc2)[C@@H](CO)N1C(=O)C1CCCC1 | 60.3% (active)

Row | Compound | inhibition
45 | Fc1ccc(-c2ccc(NCCN3CCOCC3)nn2)cc1 | -11.3%
46 | O=C(Cc1ccccn1)N1CC(=O)N2[C@H](CO)[C@@H](c3ccc(C#CC4CCCC4)cc3)[C@H]2C1 | -16.2%
47 | CCc1ccc(C(=O)C(C)OC(=O)CN2C(=O)NC3(CCCC3)C2=O)cc1 (stereo not drawn) | -8.47%
48 | N#C[C@@H]1[C@H](c2ccccc2)[C@H](CO)N1C(=O)CN1CCOCC1 | -6.4% [at 25 µM]
49 | Cc1ccc(S(=O)(=O)N2CCN(C(=O)COC(=O)CNC(=O)c3ccc(C(C)(C)C)cc3)CC2)c(C)c1 | -31.5%
50 | CCN1CC(CN(C)Cc2nc(-c3ccc(Cl)cc3)no2)CC1=O (stereo not drawn) | 2.41%
51 | O=C(CSc1ccccc1)Nc1cccc(S(=O)(=O)N2CCCCC2)c1 | -2.87%
52 | CN(Cc1cccc2ncccc12)C(=O)CC1C(=O)NCCN1Cc1ccc(F)cc1 (stereo not drawn) | -2.82%
53 | O=C(Nc1ccc2c(c1)OCCO2)c1ccncc1 | -42.5%
54 | CN1C(=O)c2cc(NS(=O)(=O)CC(F)(F)F)ccc2OC[C@H]2O[C@@H](CC(=O)NCc3ccc(Cl)c(Cl)c3)CC[C@@H]21 | -2.48% [at 25 µM]
55 | C[C@H]1CN([C@@H](C)CO)C(=O)CCCn2cc(nn2)CO[C@H]1CN(C)C(=O)Nc1cccc(C(F)(F)F)c1 | 3.26% [at 25 µM]
56 | Cn1c(N)cc(-c2ccc(F)cc2)c(C#N)c1=O | 4.59%
57 | COc1ccc2ccccc2c1CNc1nnnn1C | -1.14%
58 | Cc1ccc(-c2ccccc2[C@H]2[C@@H](C#N)N(c3ncc(-c4ccccc4)s3)[C@@H]2CO)cc1 | 50.1% [at 25 µM] (active)
59 | NC(c1ccccc1)c1csc(NC(=O)Nc2cccc(C(F)(F)F)c2)n1 (stereo not drawn) | 75% (active)
60 | CC(C)NC(=O)N(C)C[C@H]1Oc2ccc(N(C)C)cc2CC(=O)N(C)C[C@@H]1C | 6.49%
61 | Cc1ccc(S(=O)(=O)Nc2ccc3c(c2)C(=O)N([C@@H](C)CO)C[C@@H](C)[C@H](CN(C)C(=O)Nc2cccc4ccccc24)OCCCC[C@H](C)O3)cc1 | 9.18%
62 | C[C@@H]1CC=CC[C@H](c2ccc(F)cc2)NC(=O)[C@@H](Cc2ccccc2)N(C)C(=O)c2ccccc2O1 (mixture of isomers) | 53.9% [at 25 µM] (active)
63 | COc1cc(C(=O)CCc2ccc3c(c2)OCO3)cc(OC)c1OC | 1.79%
64 | CC(NC(=O)c1ccccc1)C(=O)Nc1ccccc1 (stereo not drawn) | 3.04%
65 | COc1ccc(CN2CCC(c3nc4ccc(Cl)cc4[nH]3)CC2)cc1 | 7.72%
66 | COc1ccc2c(C)cc(SCC(=O)NCC3CCCO3)nc2c1 (stereo not drawn) | 1.77%

Row | Compound | inhibition
67 | O=C(NNC(=O)C1CCN(c2ncccn2)CC1)c1ccccc1 | 16.9%
68 | COC(=O)Cc1c(-c2[nH]c3ccccc3c2CC(=O)OC)[nH]c2ccccc12 | -13.2%
69 | CSc1ncccc1C(=O)NC1CCCCCC1 | 3.02%
70 | CCOC(=O)C1(C)NC(c2ccco2)C2C(=O)N(c3ccccc3)C(=O)C21 (stereo not drawn) | -6.84%
71 | Cc1ccc(/C=C/C(=O)OCC(=O)NCc2ccc(Cl)cc2)o1 | 50.7% (active)
72 | CC(=O)Oc1ccc(-c2cccc(C(=O)N3CCCCC3)c2)cc1 | -16.5%
73 | O=C(Nc1nnc(Cc2ccccc2)s1)c1cnccn1 | -14%
74 | CC(OC(=O)CNC(=O)c1ccc(Cl)c([N+](=O)[O-])c1)C(=O)NCc1ccco1 (stereo not drawn) | 21.2%
75 | O=C(O)C(c1cccs1)C1(O)CCCCC1 (stereo not drawn) | 6.28%
76 | N#C[C@@H]1[C@H](c2ccc(C#Cc3ccccc3F)cc2)[C@H](CO)N1C(=O)C1CCCCC1 | 6.32%
77 | CN(c1nc2ccccc2n2c(-c3ccco3)nnc12)S(=O)(=O)c1ccccc1 | 1.82%
78 | Cc1cc(C(=O)COC(=O)C2CC2)c(C)n1-c1ccc(F)cc1 | 79.9% (active)
79 | C/C=C/c1cnc2c(c1)C(=O)N([C@@H](C)CO)C[C@@H](C)[C@@H](CN(C)C(=O)C1CCOCC1)O2 | -23% [at 25 µM]
80 | COC(=O)CCNc1ccc2c(c1)OCCO2 | 49.8% (active)
81 | CC(C)(C)NC(=O)NC(=O)COC(=O)Cc1ccc(Cl)cc1Cl | 15.3%
82 | Cc1cccc(-c2ccccc2[C@@H]2[C@H](C#N)N(c3ncc(-c4ccccc4)s3)[C@H]2CO)c1 | -6.41% [at 25 µM]
83 | N#C[C@H]1N[C@H](CO)[C@@H]1c1ccc(C#Cc2ccccc2F)cc1 | -56.4% [at 25 µM]
84 | COc1ccc(C#Cc2ccc([C@H]3[C@@H](CO)N4CCCCN(S(=O)(=O)c5cn(C)cn5)C[C@H]34)cc2)cc1 | 66.3% [at 25 µM] (active)
85 | Cn1c(-c2ccco2)nc2cc3ccccc3cc21 | 50.6% (active)
86 | COc1cccc(NC(=O)COC(=O)c2ccc3ccccc3n2)c1 | -7.67%
87 | COCCNC(=O)CSc1nc(N)c(NC(=O)c2ccco2)c(=O)[nH]1 | 6.02%
88 | Cc1nnc2sc(-c3ccco3)nn12 | 4.37%
